# Measurements taken from publication PMC7862700, “An all-to-all approach to the identification of sequence-specific readers for epigenetic DNA modifications on cytosine”.
# How the values were obtained:
# Assay in all cases: DAPPL (digital affinity profiling via proximity ligation, sequencing); 10 mM Tris-HCl pH 7.5, 50 mM NaCl, 1 mM DTT, 4% glycerol, room temperature, 30 min; GST-TFs on glutathione beads, 16-mer random dsDNA library, 0.1% formaldehyde crosslink after washing; high values mean tight binding
# Conditions in all cases: protein: recombinant; tags: N-terminal GST; dsDNA, one strand shown
# FLI1 = target: T1, FLI1 (Homo sapiens, UniProt Q01543 1-452)
# T1 sequence: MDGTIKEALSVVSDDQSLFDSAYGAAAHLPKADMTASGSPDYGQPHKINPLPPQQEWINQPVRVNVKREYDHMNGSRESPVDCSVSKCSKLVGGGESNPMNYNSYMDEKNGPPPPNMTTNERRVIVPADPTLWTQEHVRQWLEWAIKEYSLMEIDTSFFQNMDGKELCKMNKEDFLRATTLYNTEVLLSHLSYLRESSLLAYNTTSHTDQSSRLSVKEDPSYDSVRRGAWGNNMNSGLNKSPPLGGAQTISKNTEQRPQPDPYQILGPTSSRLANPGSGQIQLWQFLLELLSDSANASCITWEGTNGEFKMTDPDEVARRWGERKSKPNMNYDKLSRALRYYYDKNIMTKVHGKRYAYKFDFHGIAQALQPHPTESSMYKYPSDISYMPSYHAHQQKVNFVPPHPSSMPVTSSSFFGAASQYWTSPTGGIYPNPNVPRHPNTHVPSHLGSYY
# How it was run: (§1)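 The binding signal reported is, for every hexamer, its read frequency for a factor over its read frequency for the tag-only sample. Reads came from pools of yeast-expressed, GST-fused human transcription factors on glutathione beads, barcoded with DNA and mixed with that sample, which were incubated with 200 nmole of a random double-stranded 16-mer DNA library in Tris/NaCl/DTT/glycerol buffer at room temperature for 30 min. After washing, the pools were crosslinked with 0.1% formaldehyde, proximity-ligated with BsaI/T4 ligase for 1 h at 37 °C, PCR-amplified and sequenced on an Illumina NextSeq500.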
# ELK1 = target: T2, ELK1 (Homo sapiens, UniProt P19419 1-428)
# T2 sequence: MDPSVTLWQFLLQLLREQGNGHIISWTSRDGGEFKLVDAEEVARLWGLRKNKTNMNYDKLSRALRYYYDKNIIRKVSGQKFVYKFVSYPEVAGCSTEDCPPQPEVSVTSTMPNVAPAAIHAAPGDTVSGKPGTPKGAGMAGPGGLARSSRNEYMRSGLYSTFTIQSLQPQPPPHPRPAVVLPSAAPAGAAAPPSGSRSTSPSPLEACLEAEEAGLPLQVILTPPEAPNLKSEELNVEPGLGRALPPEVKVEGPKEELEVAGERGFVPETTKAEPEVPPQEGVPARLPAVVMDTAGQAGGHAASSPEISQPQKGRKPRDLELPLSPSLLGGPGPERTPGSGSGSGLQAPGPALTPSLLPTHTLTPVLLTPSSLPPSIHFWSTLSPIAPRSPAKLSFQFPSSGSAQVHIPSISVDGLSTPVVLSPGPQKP
# How it was run: as §1
# GABPA = target: T3, GABPA (Homo sapiens, UniProt Q06546 1-454)
# T3 sequence: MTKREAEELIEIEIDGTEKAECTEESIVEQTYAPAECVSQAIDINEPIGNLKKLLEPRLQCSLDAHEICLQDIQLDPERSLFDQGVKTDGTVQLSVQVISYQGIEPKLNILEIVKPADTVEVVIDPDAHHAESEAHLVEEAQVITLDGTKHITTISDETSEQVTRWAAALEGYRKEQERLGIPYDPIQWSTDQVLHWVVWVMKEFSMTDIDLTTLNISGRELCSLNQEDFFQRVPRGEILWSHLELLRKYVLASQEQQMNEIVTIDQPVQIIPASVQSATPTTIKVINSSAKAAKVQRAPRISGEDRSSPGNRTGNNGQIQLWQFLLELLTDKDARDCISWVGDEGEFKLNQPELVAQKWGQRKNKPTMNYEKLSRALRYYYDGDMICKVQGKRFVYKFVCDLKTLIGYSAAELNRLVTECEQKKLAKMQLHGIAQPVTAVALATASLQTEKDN
# How it was run: as §1
# ERG = target: T4, ERG (Homo sapiens, UniProt P11308 1-479)
# T4 sequence: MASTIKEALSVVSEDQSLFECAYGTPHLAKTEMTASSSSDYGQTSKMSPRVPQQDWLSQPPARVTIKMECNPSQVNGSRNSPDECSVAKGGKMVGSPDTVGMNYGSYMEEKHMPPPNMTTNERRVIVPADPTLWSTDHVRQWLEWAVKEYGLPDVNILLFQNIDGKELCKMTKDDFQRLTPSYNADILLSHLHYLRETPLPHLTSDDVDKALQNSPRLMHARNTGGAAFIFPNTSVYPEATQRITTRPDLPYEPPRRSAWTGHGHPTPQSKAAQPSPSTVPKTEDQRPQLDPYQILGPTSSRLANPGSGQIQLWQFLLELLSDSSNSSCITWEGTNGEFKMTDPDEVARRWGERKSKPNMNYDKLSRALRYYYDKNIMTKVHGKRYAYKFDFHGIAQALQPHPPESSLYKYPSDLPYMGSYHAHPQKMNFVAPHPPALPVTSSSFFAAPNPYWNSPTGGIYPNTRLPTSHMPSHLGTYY
# How it was run: as §1
# ELF1 = ELF1 (Homo sapiens, UniProt P32519 1-619)
# How it was run: as §1
# EHF = target: T5, EHF (Homo sapiens, UniProt Q9NZC4 1-300)
# T5 sequence: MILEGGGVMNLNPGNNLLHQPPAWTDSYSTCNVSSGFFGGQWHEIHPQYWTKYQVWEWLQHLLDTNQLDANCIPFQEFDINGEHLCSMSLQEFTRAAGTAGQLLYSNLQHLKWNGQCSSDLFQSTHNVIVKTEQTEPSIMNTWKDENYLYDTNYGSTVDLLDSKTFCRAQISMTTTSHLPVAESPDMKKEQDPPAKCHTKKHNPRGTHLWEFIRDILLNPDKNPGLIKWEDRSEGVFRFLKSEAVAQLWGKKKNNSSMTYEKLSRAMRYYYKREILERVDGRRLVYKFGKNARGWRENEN
# How it was run: as §1
# SPI1 = SPI1 (Homo sapiens, UniProt P17947 1-270)
# How it was run: as §1
# SPIB = SPIB (Homo sapiens, UniProt Q01892 1-262)
# How it was run: as §1
# ELK3 = target: T6, ELK3 (Homo sapiens, UniProt P41970 1-407)
# T6 sequence: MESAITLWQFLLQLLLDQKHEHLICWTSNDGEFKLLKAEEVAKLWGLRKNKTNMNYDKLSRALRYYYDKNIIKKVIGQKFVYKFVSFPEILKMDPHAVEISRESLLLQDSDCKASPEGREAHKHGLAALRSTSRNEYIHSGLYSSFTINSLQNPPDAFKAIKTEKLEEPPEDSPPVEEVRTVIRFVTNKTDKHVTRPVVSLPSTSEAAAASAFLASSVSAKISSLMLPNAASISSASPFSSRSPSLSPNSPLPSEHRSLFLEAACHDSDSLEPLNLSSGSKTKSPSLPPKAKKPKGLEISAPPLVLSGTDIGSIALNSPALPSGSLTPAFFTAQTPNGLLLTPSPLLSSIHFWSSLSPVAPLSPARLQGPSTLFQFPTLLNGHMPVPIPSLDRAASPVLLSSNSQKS
# How it was run: as §1
# ELF1, sequence (P32519 whole entry): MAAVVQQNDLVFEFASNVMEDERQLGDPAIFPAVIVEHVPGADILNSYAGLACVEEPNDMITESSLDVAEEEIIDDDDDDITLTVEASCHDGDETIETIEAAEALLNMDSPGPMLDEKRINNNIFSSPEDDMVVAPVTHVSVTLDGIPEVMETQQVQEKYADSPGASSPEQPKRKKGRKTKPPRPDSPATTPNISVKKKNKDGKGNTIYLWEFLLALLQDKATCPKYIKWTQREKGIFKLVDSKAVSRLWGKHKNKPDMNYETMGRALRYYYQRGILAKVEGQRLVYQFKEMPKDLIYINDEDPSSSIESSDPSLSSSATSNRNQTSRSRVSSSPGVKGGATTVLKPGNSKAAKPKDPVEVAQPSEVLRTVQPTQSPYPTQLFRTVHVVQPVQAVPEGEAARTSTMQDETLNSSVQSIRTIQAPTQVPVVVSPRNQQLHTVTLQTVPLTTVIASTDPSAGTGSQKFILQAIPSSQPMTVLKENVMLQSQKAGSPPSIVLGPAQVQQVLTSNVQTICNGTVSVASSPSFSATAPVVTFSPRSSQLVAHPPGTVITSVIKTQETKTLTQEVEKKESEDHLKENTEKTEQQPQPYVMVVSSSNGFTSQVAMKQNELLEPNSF
# SPIB, sequence (Q01892 whole entry): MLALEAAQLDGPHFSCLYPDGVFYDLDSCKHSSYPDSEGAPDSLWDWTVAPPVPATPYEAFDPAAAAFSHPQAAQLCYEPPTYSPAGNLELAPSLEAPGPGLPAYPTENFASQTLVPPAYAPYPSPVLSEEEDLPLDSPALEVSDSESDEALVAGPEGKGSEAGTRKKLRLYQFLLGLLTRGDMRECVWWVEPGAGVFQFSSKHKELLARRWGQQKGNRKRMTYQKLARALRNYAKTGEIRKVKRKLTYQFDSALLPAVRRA
Sequence,binding signal (FLI1),binding signal (ELK1),binding signal (GABPA),binding signal (ERG),binding signal (ELF1),binding signal (EHF),binding signal (SPI1),binding signal (SPIB),binding signal (ELK3)
TTTTGT,"1.35 fold enrichment (6-mer frequency, TF over GST control)","1.18 fold enrichment (6-mer frequency, TF over GST control)","1.36 fold enrichment (6-mer frequency, TF over GST control)","1.39 fold enrichment (6-mer frequency, TF over GST control)","1.33 fold enrichment (6-mer frequency, TF over GST control)","1.33 fold enrichment (6-mer frequency, TF over GST control)","1.43 fold enrichment (6-mer frequency, TF over GST control)","1.37 fold enrichment (6-mer frequency, TF over GST control)","1.27 fold enrichment (6-mer frequency, TF over GST control)"
TTACAT,"1.3 fold enrichment (6-mer frequency, TF over GST control)","1.27 fold enrichment (6-mer frequency, TF over GST control)","1.38 fold enrichment (6-mer frequency, TF over GST control)","1.31 fold enrichment (6-mer frequency, TF over GST control)","1.31 fold enrichment (6-mer frequency, TF over GST control)","1.43 fold enrichment (6-mer frequency, TF over GST control)","1.3 fold enrichment (6-mer frequency, TF over GST control)","1.3 fold enrichment (6-mer frequency, TF over GST control)","1.36 fold enrichment (6-mer frequency, TF over GST control)"
TACCCG,"1.42 fold enrichment (6-mer frequency, TF over GST control)","1.35 fold enrichment (6-mer frequency, TF over GST control)","1.51 fold enrichment (6-mer frequency, TF over GST control)","1.57 fold enrichment (6-mer frequency, TF over GST control)","1.52 fold enrichment (6-mer frequency, TF over GST control)","1.58 fold enrichment (6-mer frequency, TF over GST control)","1.42 fold enrichment (6-mer frequency, TF over GST control)","1.52 fold enrichment (6-mer frequency, TF over GST control)","1.37 fold enrichment (6-mer frequency, TF over GST control)"
TAAAAA,"1.27 fold enrichment (6-mer frequency, TF over GST control)","1.13 fold enrichment (6-mer frequency, TF over GST control)","1.36 fold enrichment (6-mer frequency, TF over GST control)","1.26 fold enrichment (6-mer frequency, TF over GST control)","1.26 fold enrichment (6-mer frequency, TF over GST control)","1.29 fold enrichment (6-mer frequency, TF over GST control)","1.53 fold enrichment (6-mer frequency, TF over GST control)","1.35 fold enrichment (6-mer frequency, TF over GST control)","1.32 fold enrichment (6-mer frequency, TF over GST control)"
CTCTTC,"1.62 fold enrichment (6-mer frequency, TF over GST control)","1.64 fold enrichment (6-mer frequency, TF over GST control)","1.66 fold enrichment (6-mer frequency, TF over GST control)","1.71 fold enrichment (6-mer frequency, TF over GST control)","1.66 fold enrichment (6-mer frequency, TF over GST control)","1.69 fold enrichment (6-mer frequency, TF over GST control)","1.6 fold enrichment (6-mer frequency, TF over GST control)","1.84 fold enrichment (6-mer frequency, TF over GST control)","1.66 fold enrichment (6-mer frequency, TF over GST control)"
AACCTG,"1.19 fold enrichment (6-mer frequency, TF over GST control)","1.2 fold enrichment (6-mer frequency, TF over GST control)","1.17 fold enrichment (6-mer frequency, TF over GST control)","1.09 fold enrichment (6-mer frequency, TF over GST control)","1.16 fold enrichment (6-mer frequency, TF over GST control)","1.22 fold enrichment (6-mer frequency, TF over GST control)","1.27 fold enrichment (6-mer frequency, TF over GST control)","1.12 fold enrichment (6-mer frequency, TF over GST control)","1.21 fold enrichment (6-mer frequency, TF over GST control)"
TGGCTC,"1.4 fold enrichment (6-mer frequency, TF over GST control)","1.43 fold enrichment (6-mer frequency, TF over GST control)","1.47 fold enrichment (6-mer frequency, TF over GST control)","1.43 fold enrichment (6-mer frequency, TF over GST control)","1.46 fold enrichment (6-mer frequency, TF over GST control)","1.34 fold enrichment (6-mer frequency, TF over GST control)","1.16 fold enrichment (6-mer frequency, TF over GST control)","1.39 fold enrichment (6-mer frequency, TF over GST control)","1.3 fold enrichment (6-mer frequency, TF over GST control)"
TAGATG,"1.28 fold enrichment (6-mer frequency, TF over GST control)","1.29 fold enrichment (6-mer frequency, TF over GST control)","1.27 fold enrichment (6-mer frequency, TF over GST control)","1.27 fold enrichment (6-mer frequency, TF over GST control)","1.29 fold enrichment (6-mer frequency, TF over GST control)","1.26 fold enrichment (6-mer frequency, TF over GST control)","1.3 fold enrichment (6-mer frequency, TF over GST control)","1.24 fold enrichment (6-mer frequency, TF over GST control)","1.31 fold enrichment (6-mer frequency, TF over GST control)"
